Assay [1] in a line: BSK_BT_PBMCCytotoxicity: PBMC Cytotoxicity Assessment in the BioMAP Diversity Plus: BT Assay (AID 2284225).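 Further: PBMC viability measured by Alamar Blue dye reduction fluorescence.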 To be noted: primary human B cells with PBMC. The method in brief: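 75,000 cells/well; cpd 1 h → SEB + TSST-1 (20 ng/mL final each) → 90 h → Alamar Blue 6 h → fluor. 546/580 nm. DMSO = neg. control/baseline.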
Read-out in assay [2]: Secreted IgG (sIgG), gene 3500
The assay can be described thus: BSK_BT_sIgG: BioMAP Diversity Plus: BT Assay for Secreted IgG (sIgG) Biomarker Activity (AID 2284226). To be noted: primary human B cells with PBMC. An outline of the steps:
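Secreted IgG from a human primary B cell–PBMC co-culture was measured by ELISA 24 hours after dosing, with DMSO defining baseline activity.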

Assay [3] is described as follows: BSK_BT_Bcell_Proliferation: Viability Assessment in the BioMAP Diversity Plus: BT Assay for B cell Proliferation (AID 2284227). To be noted: primary human B cells with PBMC. The method in brief:
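Read-out is absorbance at 560 nm from sulforhodamine B staining of total protein, reflecting relative cell numbers in a human B cell and PBMC co-culture after 72 h of chemical exposure. Values were referenced to DMSO.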

Read-out in assay [4]: Interleukin 6 (IL6), IL6 (gene 3569)
In words: BSK_BT_xIL6: BioMAP Diversity Plus: BT Assay for Interleukin 6 (IL6) Biomarker Activity (AID 2284228). To be noted: primary human B cells with PBMC. The method in brief: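 IL-6 secretion measured (Luminex xMAP) in human primary B cell + PBMC co-culture at 24 h of chemical exposure; DMSO served as negative control and activity baseline, with curves fitted for increase.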

Read-out in assay [5]: Interleukin 17A (IL17A), IL17A (gene 3605)
In words: BSK_BT_xIL17A: BioMAP Diversity Plus: BT Assay for Interleukin 17A (IL17A) Biomarker Activity (AID 2284229). To be noted: primary human B cells with PBMC. The method in brief: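 Human primary B cells plus PBMC, treated 24 h with chemicals; supernatant IL-17A quantified on Luminex xMAP beads. Gain of signal over DMSO control scored as activity.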

Read-out in assay [6]: Tumor necrosis factor (Homo sapiens) (UniProt P01375)
In words: BSK_BT_xTNFa: BioMAP Diversity Plus: BT Assay for Tumor necrosis factor alpha (TNF-alpha) Biomarker Activity (AID 2284230). To be noted: primary human B cells with PBMC. The method in brief: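 Human primary co-culture of B cells and peripheral blood mononuclear cells; TNF-alpha in supernatant, 24 h post-dose, Luminex multiplex; DMSO = baseline.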

Read-out in assay [7]: Vascular cell adhesion molecule 1 (VCAM1), VCAM1 (gene 7412)
The assay can be described thus: BSK_MyoF_VCAM1: BioMAP Diversity Plus: MyoF Assay for Vascular cell adhesion molecule 1 (VCAM1) Biomarker Activity (AID 2284231). To be noted: primary human lung fibroblasts. An outline of the steps: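 VCAM-1 levels, lung fibroblasts, ELISA, 24 h exposure, increase scored relative to DMSO.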

Assay [8] is described as follows: CCTE_Mundy_HCI_Cortical_NOG_NeuriteCount: CCTE's Neurite Outgrowth Assay in rat cortical cells for Neurite Count, Mundy Lab (AID 2284212).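 Further: cells fixed about two days after chemical exposure began.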 An outline of the steps: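 Neurite number per cell from high-content imaging of betaIII-tubulin immunostaining, with Hoechst nuclear counterstain.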
The nature of assay [9]: CCTE_Mundy_HCI_Cortical_NOG_NeuriteLength: CCTE's Neurite Outgrowth Assay in rat cortical cells for Neurite Length, Mundy Lab (AID 2284213). An outline of the steps:
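Neurite length was read by high-content imaging of βIII-tubulin-labelled neurites in rat primary cortical cultures. Activity was fitted relative to DMSO.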

The nature of assay [10]: CCTE_Mundy_HCI_Cortical_Synap_Neur_Matur_NeuriteLength: CCTE's Synaptogenesis and Neurite Maturation Assay in rat cortical cells for Neurite Length, Mundy Lab (AID 2284214). The method in brief: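 Neurite length in rat primary cortical cultures is imaged after MAP2, synaptophysin and Hoechst staining. Dosing starts DIV 7, ending DIV 12; DMSO serves as negative control and baseline.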

A short description of assay [11]: CCTE_Mundy_HCI_Cortical_Synap_Neur_Matur_NeuriteSpotCountPerNeuron: CCTE's Synaptogenesis and Neurite Maturation Assay in rat cortical cells for Neurite Spot Count per Neuron Count, Mundy Lab (AID 2284215). The method in brief: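 Developing rat cortical neurons, with glia suppressed by AraC, are exposed to chemicals from DIV 7 to DIV 12. Automated fluorescence imaging of MAP2-labelled neurites and synaptophysin puncta yields a count per neuron, normalised against DMSO wells.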

Assay [12] is described as follows: TAMU_PeakParms_SingleDonor1434_Chronotropy: Texas A&M University (TAMU) 1.5-hr Human Induced Pluripotent Stem Cell (iPSC)-derived Cardiomyocytes Calcium (Ca+2) Flux Assay for Cardiotoxicity: Chronotropy (changes in peak frequency) (AID 2284217). To be noted: actives raise or lower the signal. The method in brief:
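iPSC-CMs, donor 1434; 4 conc (0.2–100 uM), 0.5% v/v DMSO, 90 min, 37C/5% CO2; Ca2+ flux fluorescence → peak.freq.avg; peak.freq.avg = 0 dropped; bidirectional fit vs DMSO; EC05 POD.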

Assay [13] in a line: CCTE_Mundy_HCI_Cortical_Synap_Neur_Matur_SynapseCount: CCTE's Synaptogenesis and Neurite Maturation Assay in rat cortical cells for Synapse Count, Mundy Lab (AID 2284218). The method in brief:
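Synapse count per neuron is measured in rat cortical neurons exposed to chemicals between DIV 7 and DIV 12, with glial growth arrested by AraC at DIV 5. Synaptophysin and MAP2 staining is imaged automatically; activity is fitted relative to DMSO.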

Assay [14] in a line: CCTE_Mundy_HCI_Cortical_Synap_Neur_Matur_NeuriteCount: CCTE's Synaptogenesis and Neurite Maturation Assay in rat cortical cells for Neurite Count, Mundy Lab (AID 2284222).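 Further: exposure from day 7 to day 12 in vitro with readout at day 12.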 The method in brief:
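Primary rat cortical cells were plated, treated with AraC at DIV 5, then exposed to chemicals from DIV 7 through DIV 12. After fixation and immunostaining for MAP2 and synaptophysin, imaging quantified neurites, with DMSO as the negative control.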

Assay [15] in a line: CCTE_Mundy_HCI_Cortical_Synap_Neur_Matur_CellBodySpotCount: CCTE's Synaptogenesis and Neurite Maturation Assay in rat cortical cells for Cell Body Spot Count, Mundy Lab (AID 2284223). An outline of the steps:
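Chemicals were applied to AraC-treated rat primary cortical cells at DIV 7 and measured at DIV 12. Fixed cells were labelled for MAP2, synaptophysin and nuclei, and high-content imaging gave cell body synaptophysin spot counts per neuron relative to DMSO.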

The nature of assay [16]: CCTE_Mundy_HCI_hNP1_Pro_ResponderAvgInten: CCTE's Proliferation Assay in human neuroprogenitor cells, Mundy Lab (AID 2284224; active means hit-call score of the fitted dose curve at least 0.9, where 1 is the maximum;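 further: human neural progenitor cells hNP1 derived from WA09 embryonic stem cells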). An outline of the steps:
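Proliferation was scored as BrdU labelling intensity in human neural progenitors derived from WA09 embryonic cells, measured 26.25 hours after chemical dosing. Activity was fitted relative to DMSO.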

Assay [17] in a line: TAMU_HCS_1.5hr_SingleDonor1434_Cytotoxicity: Cytotoxicity Assessment using High-content Screening (HCS) Fluorescent Imaging for the Texas A&M University (TAMU) 1.5-hr Human Induced Pluripotent Stem Cell (iPSC)-derived Cardiotoxicity Assay (AID 2284234; active means hit-call score of the fitted dose curve at least 0.9, where 1 is the maximum). The method in brief:
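Human iPSC-derived cardiomyocytes dosed at 0.2, 1, 10, 100 uM final (0.5% DMSO) for 90 min at 37 C. Hoechst 33342-stained nuclei counted by 10x high-content imaging; POD is EC10, a 10% drop in total cell count versus DMSO.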

Assay [18] can be described thus: CCTE_Mundy_HCI_Cortical_NOG_NeuronCount: CCTE's Neurite Outgrowth Assay in rat cortical cells for Neuron Count, Mundy Lab (AID 2284236; active means hit-call score of the fitted dose curve at least 0.9, where 1 is the maximum;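 further: neurons counted by imaging betaIII-tubulin and Hoechst stained cortical cells; cells exposed to compound for about 48 hours before fixation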). An outline of the steps: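 Read-out: neuron number by high-content imaging of betaIII-tubulin (Alexa Fluor-488) and Hoechst-labelled rat primary cortical cells.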
The nature of assay [19]: CCTE_Mundy_HCI_Cortical_NOG_BPCount: CCTE's Neurite Outgrowth Assay in rat cortical cells for Branch Point Count, Mundy Lab (AID 2284237). An outline of the steps:
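Measured 50.33 h after dosing, this morphology endpoint uses rat primary cortical cultures labelled for betaIII-tubulin. Branch points are quantified by high-content imaging, with DMSO as negative control and baseline.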

Where “and” joins values, the source holds several entries; their conditions need not be identical. Identical values can stand only once. Results filed as inconclusive are left out. Calls of active or inactive are those of the source. How the source made its calls, unless noted: active means hit-call score of the fitted dose curve at least 0.9, where 1 is the maximum; inactive means score below 0.9. Peptide text beside a SMILES is read from it.

One may read the AC50 as the midpoint of the concentration-response curve, whichever way the signal moves.

Sequence of Tumor necrosis factor (Homo sapiens) (P01375 whole entry, looked up): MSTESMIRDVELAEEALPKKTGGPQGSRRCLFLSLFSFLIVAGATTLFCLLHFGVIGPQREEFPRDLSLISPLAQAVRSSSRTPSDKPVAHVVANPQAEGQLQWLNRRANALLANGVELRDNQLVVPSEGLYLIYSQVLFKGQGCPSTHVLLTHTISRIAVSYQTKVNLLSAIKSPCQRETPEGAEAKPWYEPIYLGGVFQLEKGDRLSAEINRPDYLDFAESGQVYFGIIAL

With `COc1ccc(C(=O)/C(Br)=C\C(=O)O)cc1`, the AC50 in assay [1] is 27.6 µM (active) and 25.4 µM (active); in [2], 6.83 µM (active) and 8.75 µM (active); in assay [3] it was 25.4 µM (active) and 18.6 µM (active); in [4] it was 20 µM (active); in [5], 24.3 µM (active) and 25.6 µM (active); in [6], 31.3 µM (active) and 29.5 µM (active). Further, the AC50 in assay [7] was 25.5 µM (active) and 10.5 µM (active).
Regarding `CC=C(C)C=CC=C(C)C`, the AC50 in [1] is 19.9 µM (active); in assay [2] it was 12.3 µM (active); in assay [3], 26.9 µM (active); in assay [4], 14.1 µM (active); in assay [6], 27.7 µM (active). The outcome in assay [5] and in assay [7] was inactive.
For `C=CC(=O)OCCCCCCOC(=O)C=C`, the AC50 was 14.3 µM (active) in assay [1]; 5.85 µM (active) in assay [2]; 13.2 µM (active) in assay [3]; 7.22 µM (active) in assay [4]; 6.04 µM (active) in assay [5]; 13.1 µM (active) in [6]. In addition, the AC50 in [7] was 20 µM (active).
On to `COC(=O)[C@H](Cc1ccccc1)NC(=O)[C@@H](N)CC(=O)O` (H-Asp-Phe-OMe), for which the molecule was classed as inactive in assay [8], in assay [9], in assay [10], in assay [11], in [12] and in [13]. In addition, the molecule was called inactive in assay [14], in assay [15], in [16], in [17], in assay [18] and in [19].
In the case of `CCCCCCCO`, the outcome in [1], in assay [2], in assay [3], in [4], in assay [5] and in assay [6] was inactive. Also, in assay [7], the outcome was inactive.
For the molecule `CC(c1cc(C(C)(C)C)cc(C(C)(C)C)c1O)c1cc(C(C)(C)C)cc(C(C)(C)C)c1O`, the AC50 in assay [1] is 30.2 µM (active); in assay [2], 5.95 µM (active); in assay [3] it was 28.1 µM (active); in assay [4], 32.3 µM (active); in [5] it was 17.2 µM (active); in assay [6], 26.5 µM (active). Further, the result in assay [7] was inactive.
`COC(OC)(C(=O)c1ccccc1)c1ccccc1`: the outcome in assay [1], in assay [2], in assay [3], in assay [4], in assay [5] and in [6] was inactive. In [7], the result was inactive.
Consider `CC1(C)CC(O)CC(C)(C)N1[O]`, for which the outcome in assay [1], in assay [2], in [3], in assay [4], in assay [5] and in assay [6] was inactive. For the same molecule, in [7], the outcome was inactive.
Regarding `C=CC(=O)NC(C)(C)C`, the outcome in assay [1], in assay [2], in assay [3], in assay [4], in assay [5] and in assay [6] was inactive. The outcome in assay [7] was inactive.
Turning to `Clc1cc(Cl)c(Cl)c(Cl)c1Cl`, the result in assay [1], in [2], in assay [3], in assay [4], in assay [5] and in [6] was inactive. Also, in assay [7], the AC50 is 20 µM (active).
Consider `Oc1c(Cl)cc(Cl)c(Cl)c1Cl`, for which the result in [1], in assay [3], in [4], in assay [5] and in assay [6] was inactive. The AC50 in assay [2] was 33.5 µM (active); in [7], 11.6 µM (active).
As to `CC(Cl)COP(=O)(OCC(C)Cl)OCC(C)Cl` (stereo unspecified), the outcome in [1], in assay [2], in assay [3], in assay [4], in assay [5] and in assay [6] was inactive. Further, the outcome in assay [7] was inactive.
For the molecule `Oc1ccc(/C=C/c2cc(O)cc(O)c2)cc1`, the outcome in [1] and in assay [7] was inactive. Further, the half-maximal activity concentration (AC50) in assay [2] is 6.86 µM (active); in assay [3], 24.5 µM (active); in assay [4], 35.4 µM (active); in [5] it was 20 µM (active); in assay [6] it was 25.7 µM (active).

Source of the values: PubChem BioAssay (EPA / NIEHS).
